Drawing on PubChem BioAssay, this text covers composite z-score and composite Z-score for 15 molecules.

One experiment deals with Albumin (Bos taurus) (UniProt P02769). The experiment is described as follows: bovine serum albumin binders on microarray, profiling panel, artefact control for SMM control protein annotation, biochemical, small-molecule microarray, Alexa647 label, 635/667 nm fluorescence (AID 1118).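 Note: score merges 667 nm emission intensity and signal-to-noise per printed compound spot.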 The conditions noted are these: BSA-A647 binding, fluorescence 635 nm, higher = more signal.

Experiment [1] is described as follows: small-molecule microarray binders of probe aXIP, primary screen, biochemical, NeuroSMM set, 635/667 nm fluorescence (AID 1119).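 Note: probe is the protein aXip251-270 applied at 1 µg/mL to compound-printed slides; binding of probe to printed compounds measured as 667 nm fluorescence plus signal to noise.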 The conditions noted are these: higher = more signal, called active from +8 up or from −8 down.
Experiment [2] can be described thus: small-molecule binders of probe aNOTCH3, primary screen, biochemical, small-molecule microarray, 635/667 nm fluorescence (AID 1120).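 Note: probe is a biotin-tagged antibody raised against NOTCH3 rather than NOTCH3 protein; score merges spot fluorescence near 667 nm with spot signal to noise.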 The conditions noted are these: higher = more signal.
Experiment [3] can be described thus: small-molecule binders of probe aNOTCH2, primary screen, biochemical, small-molecule microarray, 635/667 nm fluorescence (AID 1121).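 Note: score merges feature fluorescence read at 667 nm with its signal to noise.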 The note with it: higher = more signal.
The target in experiment [4] is Carbonic anhydrase 2 (Homo sapiens) (UniProt P00918). Briefly: CAII small-molecule binders, profiling panel, biochemical, small-molecule microarray, Alexa647-labelled CAII (AID 1122). The conditions noted are these: CAII-A647 binding fluorescence, higher = more signal.
Experiment [5] is described as follows: COS7 lysate on small-molecule microarray, probe aHis, 635 nm (AID 1123).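 Note: z-score combines 667nm fluorescence intensity with signal-to-noise per printed compound spot.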 The conditions noted are these: COS7 cell lysate, fluorescence, higher = more signal.
A short description of experiment [6]: compound binding in COS7 lysate, probe aLAP1, primary screen, cell lysate, small-molecule microarray (AID 1124).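 Note: lysate comes from COS7 cells expressing LAP1 and is applied at 0.3 µg/mL; score merges spot fluorescence near 667 nm with signal-to-noise over triplicate slides.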 The note with it: probe aLAP1, fluorescence, higher = more signal.
Another experiment has as its system Sam68 (KHDRBS1). The experiment is described as follows: Sam68 small-molecule binders, primary screen, biochemical, small-molecule microarray, 635 nm fluorescence (AID 1125).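 Note: score merges 667 nm channel intensity with signal to noise over triplicate slides.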 The note with it: small-molecule microarray binding, higher = more signal.
Experiment [7] has as its system Chordin-like protein 2 (CHRDL2). Briefly: CHRDL2 small-molecule binders, primary screen, biochemical, small-molecule microarray, 635 nm fluorescence (AID 1126).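 Note: printed compound slides probed with Chrdl2 protein at 4 µg/mL for 1 h at 4 C; score merges 667 nm emission intensity with signal to noise over three replicate slides.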 The note with it: small-molecule microarray binding, fluorescence 635 nm; higher = more signal.
The target of experiment [8] is Concanavalin-A (Canavalia ensiformis) (UniProt P02866). The experiment is described as follows: ConA small-molecule binders, primary screen, artefact control for SMM control protein annotation, biochemical, small-molecule microarray, Alexa647 label, 635 nm (AID 1127).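 Note: z combines 667 nm emission intensity with signal-to-noise across three replicate slides.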 The conditions noted are these: ConA-A647 binding fluorescence, higher = more signal.

Calls of active or inactive are those of the source.

Sequence of Albumin (Bos taurus) (P02769 whole entry, looked up): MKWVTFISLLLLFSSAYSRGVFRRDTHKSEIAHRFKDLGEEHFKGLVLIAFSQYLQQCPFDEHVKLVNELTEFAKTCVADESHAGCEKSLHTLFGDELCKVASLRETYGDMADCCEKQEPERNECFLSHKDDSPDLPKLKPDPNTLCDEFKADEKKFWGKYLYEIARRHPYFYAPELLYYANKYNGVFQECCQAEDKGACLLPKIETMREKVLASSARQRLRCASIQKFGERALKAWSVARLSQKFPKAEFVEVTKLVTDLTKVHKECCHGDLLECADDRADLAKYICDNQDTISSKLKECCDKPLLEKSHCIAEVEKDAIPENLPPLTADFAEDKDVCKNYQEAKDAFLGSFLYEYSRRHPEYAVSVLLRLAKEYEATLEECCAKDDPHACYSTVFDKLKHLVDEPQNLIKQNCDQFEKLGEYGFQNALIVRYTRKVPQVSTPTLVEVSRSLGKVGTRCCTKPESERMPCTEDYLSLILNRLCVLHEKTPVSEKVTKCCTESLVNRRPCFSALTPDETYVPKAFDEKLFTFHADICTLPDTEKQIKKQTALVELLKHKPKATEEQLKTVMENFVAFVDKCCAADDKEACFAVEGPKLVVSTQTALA
Sequence of Concanavalin-A (Canavalia ensiformis) (P02866 whole entry, looked up): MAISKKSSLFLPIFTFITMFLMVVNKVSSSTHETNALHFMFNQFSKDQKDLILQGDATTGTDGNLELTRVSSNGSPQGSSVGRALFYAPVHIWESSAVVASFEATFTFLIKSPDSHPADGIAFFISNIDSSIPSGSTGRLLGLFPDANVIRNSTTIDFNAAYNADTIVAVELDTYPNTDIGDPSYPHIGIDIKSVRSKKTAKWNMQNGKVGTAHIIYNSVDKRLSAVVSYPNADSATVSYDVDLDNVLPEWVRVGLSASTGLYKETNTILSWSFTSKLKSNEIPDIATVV

As for `CC(C)[C@@H](CO)NC(=O)[C@H]1[C@@H](c2ccccc2)N(c2ccccc2)O[C@@H]1C`, the composite z-score with Albumin (Bos taurus) is 0.595; in experiment [2] it was -0.0573; in [3], -0.162; in experiment [4] it was 0.459; in experiment [5] it was 0.46; in experiment [6] it was 0.145. Further, the composite z-score was -0.238 in the experiment with Sam68 (KHDRBS1), 0.207 in experiment [7] and -0.271 in experiment [8]. The composite Z-score in [1] was 0.365 (inactive).

Take `O=C1OCCC/C=C\[C@H]2OC34C=CCN(c5ccc6ccccc6c5)C(=O)[C@H]3N(CCCCCCO)C(=O)[C@@H]4C12` (stereo not given in full): the composite z-score in the experiment with Albumin (Bos taurus) was 0.0499; in experiment [2], -0.256; in experiment [3], -0.163; in experiment [4], 0.946; in [5], -0.0749; in experiment [6], 0.978. Moreover, the figures for the composite z-score (in the experiment with Sam68 (KHDRBS1); in [7]; in experiment [8]) were -0.468, -1.65 and -0.83, respectively. Besides, in [1], the composite Z-score is 0.611 (inactive).

Consider `C=CC[C@]1(C(=O)NCCCOC)N=C(c2ccc(OCCCO)cc2)O[C@H]1c1ccccc1N=[N+]=[N-]`, for which the composite z-score in the experiment with Albumin (Bos taurus) came to 0.958; in experiment [2] it was 0.205; in experiment [3] it was 0.0494; in experiment [4] it was 0.726; in experiment [5] it was 3.06; in experiment [6], 0.397. In addition, the composite z-score in the experiment with Sam68 (KHDRBS1) was 1.31; in [7], -0.0877; in experiment [8], 0.982. Besides, in experiment [1], the composite Z-score was 0.484 (inactive).

For `O=C(c1ccccc1)N1Cc2ccccc2[C@@H]2OC(c3ccc(OCCCO)cc3)=N[C@]2(Cc2ccccc2)C1=O`, the composite z-score in the experiment with Albumin (Bos taurus) was 0.383; in experiment [2], 0.225; in experiment [3], -0.18; in experiment [4] it was 0.554; in experiment [5] it was 1.38; in [6], 0.482. Further, the figures for the composite z-score (in the experiment with Sam68 (KHDRBS1); in experiment [7]; in [8]) were 1.31, 0.061 and 1.13, respectively. For the same molecule, in experiment [1], the composite Z-score was 0.07 (inactive).

For the molecule `C=CCOC(=O)[C@@H]1[C@H]2C(=O)O[C@H](c3ccccc3)[C@H](c3ccccc3)N2[C@H](c2ccc(OCCOC(=O)[C@@H]3C[C@@H]4C(=O)N[C@@H](CCCC[N+](C)(C)C)C(=O)N4[C@@H]3c3cccc(OCCO)c3)cc2)[C@@]12C(=O)Nc1ccc(I)cc12`, the composite z-score with Albumin (Bos taurus) is 0.769; in experiment [2] it was 0.0257; in experiment [3], -0.0666; in experiment [4], 0.46; in [5], 1.9; in experiment [6], 0.0596. In addition, the composite z-score in the experiment on Sam68 (KHDRBS1) worked out at 1.29; in [7], 1.21; in [8], 1.19. Also, in experiment [1], the composite Z-score is 0.516 (inactive).

Consider `CN(C)CCCNC(=O)[C@@]1(C)c2ccccc2C(=O)N(Cc2cc(F)cc(C(F)(F)F)c2)[C@H]1c1ccc(CO)cc1`, for which the composite z-score with Albumin (Bos taurus) was 0.56; in experiment [2], -0.159; in experiment [3], -0.0895; in experiment [4] it was 0.769; in experiment [5] it was -0.065; in experiment [6], 0.457. The results for the composite z-score (in the experiment with Sam68 (KHDRBS1); in [7]; in experiment [8]) were 0.303, -1.66 and -0.282, respectively. Besides, in experiment [1], the composite Z-score was 0.101 (inactive).

For the molecule `CCOC(=O)[C@H]1C/C=C/C[C@H](C(=O)OCC)C(=O)O[C@H]2[C@@H](OC)O[C@H](CO)[C@@H](OC(=O)Nc3ccc(C#N)cc3)[C@@H]2OC1=O`, the composite z-score with Albumin (Bos taurus) was 0.842; in [2], -0.307; in experiment [3], -0.159; in experiment [4], 0.607; in experiment [5], 0.823; in experiment [6] it was 0.603. The composite z-score was 0.171 in the experiment on Sam68 (KHDRBS1), -0.619 in experiment [7] and -0.175 in experiment [8]. In addition, the composite Z-score in experiment [1] is 0.941 (inactive).

`C=C(CCCC)C(=O)CC[C@H](OC(=O)c1cccnc1)c1ccccc1OCCO`: the composite z-score with Albumin (Bos taurus) was 0.287; in experiment [2], -0.0345; in experiment [3], -0.161; in experiment [4] it was 0.268; in experiment [5], 0.232; in [6] it was 0.259. The composite z-score with Sam68 (KHDRBS1) is -0.546; in experiment [7], 0.335; in [8], 0.277. Moreover, the composite Z-score in experiment [1] was 1.71 (inactive).

Consider `C=CC[C@@]1(C(=O)N(C)C)N=C(c2ccc(OCCCO)cc2)O[C@@H]1c1ccccc1N=[N+]=[N-]`, for which the composite z-score with Albumin (Bos taurus) worked out at 0.757; in [2], 0.37; in experiment [3], 0.209; in experiment [4], 0.588; in experiment [5], 3.01; in experiment [6], 1.2. Also, the figures for the composite z-score (with Sam68 (KHDRBS1); in experiment [7]; in experiment [8]) were 1.3, -0.344 and 1.18, respectively. Besides, the composite Z-score in [1] was 0.149 (inactive).

`CCCC[C@@H]1C[C@H]1[C@@H](NC(=O)c1ccco1)c1ccc(C(=O)OC)cc1`: the composite z-score was 0.623 with Albumin (Bos taurus); -0.0967 in [2]; -0.11 in [3]; 0.39 in [4]; 0.792 in experiment [5]; 0.187 in [6]. Moreover, the composite z-score with Sam68 (KHDRBS1) is 0.0166; in experiment [7], 0.0374; in experiment [8], -0.112. For the same molecule, the composite Z-score in experiment [1] was 0.224 (inactive).

Consider `COc1ccc(CCNC(=O)[C@@H]2c3ccccc3C(=O)N(C3Cc4ccccc4C3)[C@H]2c2ccc(CO)cc2)cc1`, for which the composite z-score in the experiment with Albumin (Bos taurus) is 0.397; in experiment [2], -0.0725; in experiment [3], -0.0907; in experiment [4], 0.705; in [5], 2.21; in experiment [6], 0.0554. For the same molecule, the composite z-score in the experiment with Sam68 (KHDRBS1) is 0.73; in experiment [7] it was -0.551; in experiment [8], 0.542. The composite Z-score in experiment [1] is 0.131 (inactive).

Turning to `CC(C)(C)OC(=O)CC[C@]1(C(=O)O)N=C(c2ccc(OCCCO)cc2)O[C@H]1c1ccccc1N=[N+]=[N-]`, the composite z-score with Albumin (Bos taurus) stood at 0.82; in experiment [2] it was 0.786; in experiment [3], 0.473; in experiment [4], 0.838; in [5], 2.95; in experiment [6], 0.781. Also, the composite z-score in the experiment with Sam68 (KHDRBS1) was 0.889; in experiment [7], 0.0588; in experiment [8], 0.663. Also, the composite Z-score in experiment [1] is 0.653 (inactive).

Turning to `C=CCC(OC(C)=O)[C@@H]1[C@@H](N(Cc2ccc(-c3cccc(C(F)(F)F)c3)o2)C(=O)Cc2ccc(F)cc2)c2cc(OCCCO)ccc2N1C(=O)Cc1ccc(OC)cc1` (stereo not given in full), the composite z-score in the experiment with Albumin (Bos taurus) was -0.0141; in experiment [2], -0.0918; in experiment [3], -0.124; in experiment [4] it was -0.498; in [5] it was -1; in experiment [6], -0.348. Further, the composite z-score with Sam68 (KHDRBS1) is -3.75; in experiment [7] it was 0.149; in experiment [8], -1.29. Moreover, the composite Z-score in [1] is -0.105 (inactive).

Take `NCCCCCNC(=O)[C@@H]1C[C@@H]2C(=O)NCC(=O)N2[C@@H]1c1ccc(O)cc1`: the composite z-score was 0.802 in the experiment with Albumin (Bos taurus); -0.0889 in [2]; -0.108 in experiment [3]; 0.558 in experiment [4]; 0.899 in experiment [5]; 0.249 in [6]. Further, the composite z-score came to 1.31 with Sam68 (KHDRBS1), 0.831 in [7] and 1.06 in [8]. In addition, the composite Z-score in [1] is 0.126 (inactive).

As to `CCOC(=O)C1=CCC(c2ccccc2)N(S(=O)(=O)CC[Si](C)(C)C)C1` (stereo not given), the composite z-score is -0.149 with Albumin (Bos taurus); -0.392 in experiment [2]; -0.188 in experiment [3]; -0.35 in experiment [4]; -0.177 in [5]; -0.0394 in [6]. Besides, the results for the composite z-score (in the experiment with Sam68 (KHDRBS1); in [7]; in experiment [8]) were -0.717, 0.165 and -0.0238, respectively. For the same molecule, in experiment [1], the composite Z-score is 0.0503 (inactive).
